This is a sample that favours compounds with a hit; in the whole collection about 3.8% have one here.
HSF1 inhib: HSF1 inhibition; activity change, negative = inhibition, % at 7.5 µM (by protocol); hit rate 0.77% among 300,000; NIH3T3-HGL HSE-luciferase, MG132-induced, luminescence 8 h; active compounds read low;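 active = more than half of replicate wells show activity change below -50%, luminescence cut by over half; inconclusive = some wells, but at most half, below -50%; inactive = no replicate well below -50%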;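 also: luciferase reports HSF-1 transcriptional activity via heat shock element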
HSF1 activator: increases HSF-1 driven luciferase reporter signal; hit rate 1.7% among 300,000; AID 504408; activation, % at 9 µM; NIH3T3-HGL HSF-1 luciferase reporter, MG132, 8 h; 100% = twice DMSO control signal;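 active = mean replicate activation of at least 50% with a set share of replicates each reaching 50%; inconclusive = only one of those two conditions met; inactive = mean below 50% and too few replicates reaching it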
MITF TRPM1 HTS: increases MITF-driven TRPM1 promoter luciferase signal; SK-MEL-5 TRPM1-promoter luciferase, 24 h; % of positive control, neutral wells = 0; activation, % at 12.5 µM; hit rate 0.75% among 300,000; AID 588334;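 active = mean activation of at least 80% with every replicate also reaching 80%; inconclusive = mean reaches 80% but some replicate falls short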
Wnt act: activates Wnt/beta-catenin signaling in a reporter cell assay; activator, plate reader; activation, % at 9.35 µM; hit rate 1.2% among 300,000; AID 743398; in the data active = activation above about 30%, passing the limit was not always enough; inconclusive = no clear call, values can overlap the other calls
esBAF inh: blocks esBAF chromatin remodeling in mouse ES cells | Bmi1-luciferase knock-in reporter, 24 h; 100% = twice the neutral-well signal | reporter increase, % at 12.5 µM | hit rate 2% among 350,000; in the data active = activation above about 40%; inconclusive = no clear call, values can overlap the other calls;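 also: a rise in the Bmi1 reporter signal indicates esBAF inhibition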
Hits are given with their value; n = inactive; u = inconclusive; x = not tested or not shown.

SMILES	HSF1 inhib	HSF1 activator	MITF TRPM1 HTS	Wnt act	esBAF inh
Cc1cccc(S(=O)(=O)N2CC[C@@H]3[C@H](CO)Nc4ccc(C5=CCCCC5)cc4[C@@H]32)c1	x	x	x	x	n
COc1ccc(/C=C/C(=O)C2C(=O)C=C(C)OC2=O)cc1O (configuration not stated)	n	n	n	35.2	50.7
CC(=O)c1ccc(NC(=O)c2noc3c2CCC3)cc1	x	x	n	n	n
Cc1cs/c(=N/C(=S)Nc2ccccc2)n1C	n	n	102	n	x
COc1cccc(C(=O)Nc2ccc3c(c2)C(=O)N(C)C[C@H](OC)[C@H](C)CN(C(C)=O)[C@H](C)CO3)c1	x	x	x	x	n
CC1CCCN(C(=O)C2CCN(S(=O)(=O)c3ccc4c(c3)CC(C)N4C(=O)C3CC3)CC2)C1 (configuration not stated)	-68	n	n	n	n
Cc1ccc(NC(=O)CCc2c(C)nn(-c3ccc(N4CCCCC4)nn3)c2C)cc1C	n	56	n	n	n
Cc1cccc(CN2CCNC2=O)c1	-71	n	n	x	n
COc1ccc(/C=N/NC(=S)N[C@H]2CC3CCC2C3)cc1 (some centres not stated)	n	n	x	n	x
O=C(Nc1ccccc1)c1cnc2ccccc2n1	n	n	n	u	x
CC1C/C(=C/c2ccccn2)C(=O)/C(=C/c2ccccn2)C1 (configuration not stated)	n	89	n	x	x
COc1ccc(-n2nc(C(=O)NCC(=O)N3CCN(c4ccccc4F)CC3)c3ccccc3c2=O)cc1OC	n	n	n	n	n
CCN1CCN(c2cc(C)c3cc(NC(=O)c4cccnc4Cl)ccc3n2)CC1	n	n	n	n	n
Cc1ccnc(NS(=O)(=O)c2ccc(NC(=O)COc3ccccc3)cc2)n1	-87.9	n	n	n	x
Cc1cc(-c2csc(NC(=O)C3=COCCO3)n2)c(C)n1C	n	n	n	n	n
CCOC(=O)c1c(C)n(C)c2ccc(OCC(O)CN3CCN(C)CC3)cc12 (configuration not stated)	n	n	n	n	n
CC1CC(C)CN(C(=O)c2ccc(CSc3nc4ccncc4[nH]3)cc2)C1 (configuration not stated)	-67	n	x	n	n
Cc1ccc(NC(=O)c2sc(Cl)nc2-c2ccccc2)cc1C	n	61	n	x	n
COc1ccc(CNC(=O)C[C@H]2CC[C@@H](NS(=O)(=O)c3cccc(OC)c3)[C@@H](CO)O2)cc1	x	x	x	x	n
Cc1nc2sc(-c3ccccc3)cc2c(=O)n1N	n	n	n	n	n
N#C/C(=C\c1ccc(OC(=O)c2cccs2)cc1)c1nc2ccccc2[nH]1	n	n	n	35	x
Cc1ccccc1-c1nc2cc(Cl)ccc2c(=O)o1	n	n	n	n	x
O=C(COC(=O)/C=C/C(=O)OCC(=O)Nc1ccccc1F)Nc1ccccc1F	n	66	n	n	x
C[C@@H]1CN([C@@H](C)CO)C(=O)c2cc(N(C)C)ccc2O[C@H]1CN(C)C(=O)Nc1ccc(C(F)(F)F)cc1	x	x	x	x	n
O=C(NC1CCCCC1)c1ccc([N+](=O)[O-])cc1	x	x	n	n	74
SMILES	HSF1 inhib	HSF1 activator	MITF TRPM1 HTS	Wnt act	esBAF inh
CCCNC(=O)C[C@H]1CC[C@@H]2[C@@H](COc3ccc(NC(=O)c4cccc(F)c4)cc3C(=O)N2C)O1	x	x	x	x	n
CCC(C)NCC(=O)Nc1ccc(-c2nc3cc(NC(=O)CNC(C)CC)ccc3o2)cc1 (configuration not stated)	x	x	x	n	n
O=C(COc1ccc2cc(Br)ccc2c1)N1CCOCC1	x	x	x	n	48
CO[C@@H]1CN(C)C(=O)c2ccc(NS(=O)(=O)c3cn(C)cn3)cc2OC[C@@H](C)N(Cc2cccc(F)c2)C[C@H]1C	x	x	x	x	n
O=C(N/N=C/c1ccc2c(c1)OCO2)c1ccccn1	n	n	n	n	n
CCOC(=O)c1c(N2CCCCC2)c2ccccc2[nH]c1=O	-59	n	n	x	x
Cn1cc(Br)c(C(=O)NNC(=O)c2ccc(Cl)cc2)n1	n	n	n	51.3	n
COc1ccc(OC)c(C(=O)COC(=O)c2ccccc2O)c1	n	n	x	x	42
Cc1ccccc1NC(=O)Nc1ccc(C(F)(F)F)cc1	n	n	n	38	x
CCOc1cccc(C(=O)Nc2cccc(-c3nnc(-c4ccccc4)o3)c2)c1	n	n	n	n	43
C[C@H](CO)N1C[C@H](C)[C@@H](CN(C)C)Oc2cc(-c3cccc(C(=O)N(C)C)c3)ccc2S1(=O)=O	x	x	x	x	n
COCn1c(-c2cccc(Br)c2)nc2ccccc21	n	n	n	x	n
Cc1cc(Br)ccc1OCc1nc(-c2cccnc2)no1	n	n	x	38	85
